# Test results reported in PubChem BioAssay AID1347146 (National Center for Advancing Translational Sciences (NCATS), 2019).
# Inconclusive results are not listed. The source made the active and inactive calls. Calls follow the shape of the dose curve; as a rule, active = well fitted inhibition curve with a large enough effect; inconclusive = small, poorly fitted or top-dose-only effect; inactive = no such curve, though single readings can be large or run the other way.
# Target: Nicotinamide N-methyltransferase (Homo sapiens) (UniProt P40261)
# Experiment: qHTS Assay for Inhibitors of N-terminal methyltransferase 1 (NTMT1): NNMT MTaseGlo counterscreen assay;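 as to activity change, negative = inhibition: plate controls were DMSO without inhibitor for no effect and no-enzyme control for full effect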
# Conditions: NNMT enzyme, MTase-Glo luminescence counterscreen; series mostly up to 57.1 µM; activity change, negative = inhibition: at the top concentration
# Outline: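 Luminescent MTase-Glo read-out of SAH from nicotinamide methylation: 1 µM nicotinamide, 100 µM SAM, 125 nM NNMT, 30 min RT after ~15 min compound preincubation. Values normalized to no-enzyme/DMSO controls, Hill-fitted.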
# Potency is read from the fitted curve at half-maximal effect.
# Sequence of Nicotinamide N-methyltransferase (Homo sapiens) (P40261 whole entry, looked up): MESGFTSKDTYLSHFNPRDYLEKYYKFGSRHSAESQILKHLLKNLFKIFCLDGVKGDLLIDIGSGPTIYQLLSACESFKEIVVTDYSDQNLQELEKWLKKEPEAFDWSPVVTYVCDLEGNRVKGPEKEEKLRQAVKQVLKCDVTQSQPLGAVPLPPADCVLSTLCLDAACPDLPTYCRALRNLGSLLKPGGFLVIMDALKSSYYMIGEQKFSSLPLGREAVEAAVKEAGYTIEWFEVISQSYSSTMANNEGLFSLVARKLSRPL
Structure (SMILES),"activity change, negative = inhibition",Potency
O=C1c2c(O)cc(O)cc2OC(c2ccc(O)c(O)c2)C1O (configuration not stated),-6.75% (inactive),
O=c1cc(-c2ccccc2)oc2c(O)c(O)ccc12,-17.4% (inactive),
CSc1nc(N)c2ncn([C@@H]3O[C@H](COP(=O)(O)OP(=O)(O)OP(=O)(O)O)[C@@H](O)[C@H]3O)c2n1,-12.5% (inactive),
O=Nc1ccc2oc(=O)ccc2c1,-8.49% (inactive),
O=c1ccc2ccc(O)c(O)c2o1,-8.78% (inactive),
Cc1cccc(C)c1OCC(N)C(C)C (configuration not stated),-3.53% (inactive),
CC(CN1c2ccccc2Sc2ccccc21)N(C)C (configuration not stated),98.6% (inactive),
NC(Cc1c[nH]c2ccc(O)cc12)C(=O)O (configuration not stated),-8.98% (inactive),
CCN1CCC[C@H]1CNC(=O)c1cc(S(N)(=O)=O)ccc1OC,-5.75% (inactive),
O=C(/C=C/c1ccc(O)c(O)c1)OCCc1ccccc1,1.7% (inactive),
Oc1cc2c(cc1O)CN(C(=S)NCCc1ccc(Cl)cc1)CCC2,-13.5% (inactive),
CN(C)CCCc1cc(C(=O)Nc2ccc(-c3ccncc3)cc2)ccc1O,-9.81% (inactive),
CC#C[C@]1(O)CC[C@H]2[C@@H]3CCC4=CC(=O)CCC4=C3[C@@H](c3ccc(N(C)C)cc3)C[C@@]21C,-9.63% (inactive),
NCC(O)C1CCCCCCC1 (configuration not stated),-15.3% (inactive),
Nc1[nH]c(=O)nc2c1ncn2C1OC(CO)C(O)C1O (configuration not stated),-17% (inactive),
CC/C(=C(\c1ccccc1)c1ccc(OCCN(C)C)cc1)c1ccccc1,,inactive
O=C(Nc1ccc([N+](=O)[O-])cc1Cl)c1cc(Cl)ccc1O,-10.7% (inactive),
CNC(=O)c1cnn(-c2nc(N)c3ncn([C@@H]4O[C@H](CO)[C@@H](O)[C@H]4O)c3n2)c1,-9.86% (inactive),
CCC(=O)c1ccc2c(c1)N(CCCN(C)C)c1ccccc1S2,-10.4% (inactive),

Structure (SMILES),"activity change, negative = inhibition",Potency
C=CCN1CCc2c(cc(O)c(O)c2Br)[C@@H](c2ccccc2)C1,-16.5% (inactive),
CCCCC#Cc1nc(NC)c2ncn([C@@H]3O[C@H](CO)[C@@H](O)[C@H]3O)c2n1,-8.74% (inactive),
O=c1c(-c2ccc(O)cc2)coc2cc(O)cc(O)c12,-8.39% (inactive),
CCCCCCCCCCCCCCCCCC(=O)OC(CC(=O)O)C[N+](C)(C)C (configuration not stated),-11.9% (inactive),
Nc1ccc(CCNc2ncnc3c2ncn3C2OC(CO)C(O)C2O)cc1 (configuration not stated),-8.43% (inactive),
COc1cc2c(NC3CCN(C(C)C)CC3)nc(N3CCC(F)(F)CC3)nc2cc1OCCCN1CCCCC1,-5.35% (inactive),
S=C(S)N1CCCC1,,25.1 µM (active)
Nc1nc(=S)c2ncn([C@@H]3O[C@H](CO)[C@@H](O)[C@H]3O)c2[nH]1,-12.2% [at 38.3 µM] (inactive),
Oc1ccc(C2CNCc3sccc32)cc1O (configuration not stated),,35.5 µM (active)
Cc1cccc(C2CN(C)CCc3c2cc(O)c(O)c3Cl)c1 (configuration not stated),-16.8% (inactive),
CCN(CC)C(C)CN1c2ccccc2Sc2ccccc21 (configuration not stated),-2.39% (inactive),
S=C(Nc1ccccc1)Nc1nccs1,-18.7% (inactive),
CCN(CC)CCNC(=O)c1c(C)[nH]c(/C=C2\C(=O)Nc3ccc(F)cc32)c1C,-14.6% (inactive),
Cc1[nH]c(=O)c(C#N)cc1-c1ccc2nccn2c1,-11.5% (inactive),
CSc1ccc(C(=O)c2[nH]c(=O)[nH]c2C)cc1,-13.4% (inactive),
O=C1NC(=O)C(=Cc2ccc(-c3ccc(F)cc3O)o2)S1,-13.8% (inactive),
Nc1ncnc2c1[nH]c(=S)n2C1OC(CO)C(O)C1O (configuration not stated),25.9% (inactive),
O=C1Nc2ccc(I)cc2/C1=C/c1cc(Br)c(O)c(Br)c1,,25.1 µM (active)
